PubChem BioAssay (Tox21)
Results filed as inconclusive are left out. Active and inactive are the calls of the source. Unless noted, the call rests on the fitted dose curve.

How the values were obtained:
[1] = Nuclear factor erythroid 2-related factor 2/antioxidant responsive element (Nrf2/ARE) small molecule agonists: qHTS cell viability counter screen in human keratinocytes (AID 1919968; active means well fitted curve in the direction sought with a large enough effect in the repeat runs; an effect the other way counts as inactive or inconclusive; further: nearly all actives have a fitted effect of over 55% in size)
Summary of the method: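 Seed 1,500 KeratinoSens cells per well, then incubate 5 h at 37 C/5% CO2. Add compounds in DMSO and incubate 23 h. Add CellTiter-Fluor, wait 1 h and read fluorescence.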

[2] = Nuclear factor erythroid 2-related factor 2/antioxidant responsive element (Nrf2/ARE) small molecule agonists: luciferase reporter gene qHTS assay in human keratinocytes (AID 1919969); further: nearly all actives have a fitted effect of over 35% in size
[3] = molecular target: Gonadotropin-releasing hormone receptor (Homo sapiens) (UniProt P30968); experiment: Human gonadotropin-releasing hormone receptor (GnRHR) small molecule agonists, calcium flux assay in GnRHR-HEK293 cells (AID 1920063); further: nearly all actives have a fitted effect of over 35% in size
Summary of the method: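 Cells: HEK293 stably expressing human GnRHR. Steps: overnight (18 h) culture, 1 h calcium dye loading at 37 C, compound addition, kinetic fluorescence read at 480/540 nm. Each compound tested at 15 concentrations in triplicate.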

[4] = molecular target: KiSS-1 receptor (Homo sapiens) (UniProt Q969F8); experiment: Human kisspeptin (KISS1R) small molecule agonists, calcium flux assay in KISS1R-HEK293 cells (AID 1920064; active means well fitted curve in the direction sought with a large enough effect in the repeat runs; an effect the other way counts as inactive or inconclusive)
Summary of the method: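 Cells plated and incubated 18 h; dye added, 1 h at 37 C; compounds in DMSO pinned in; signal read at 480/540 nm every second for 3 min. Each compound tested at 15 concentrations in triplicate.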

[5] = G protein-coupled receptor (GPCR) small molecule agonists, calcium flux assay: HEK293 wild type cell line counter screen (AID 1920065)
Summary of the method: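 Counter-screen of the Tox21 10K library for non-specific calcium release: dye-loaded cells received compounds in DMSO and were monitored by kinetic fluorescence (480/540 nm, 3 min). Fifteen concentrations, run in triplicate.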

[6] = p53 small molecule agonists, cell-based qHTS assay with human liver microsomes (AID 1963577);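 further: p53 response element beta-lactamase reporter cells with liver microsomes plus NADPH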
Summary of the method: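 In this qHTS, p53 response-element beta-lactamase cells receive test compound together with a microsome/NADPH activating system (0.5 mg/mL final each) and are incubated 16 h at 37 C before LiveBLAzer fluorescence detection.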

[7] = p53 small molecule agonists, cell-based qHTS assay with rat liver microsomes (AID 1963578)
Summary of the method: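 Agonist mode in p53RE-bla reporter cells, with compounds co-incubated 16 h at 37 C alongside 0.5 mg/mL rat liver microsomes and 0.5 mg/mL NADPH (final), followed by a 2 h LiveBLAzer detection step.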

[8] = p53 small molecule agonists, cell-based qHTS assay with human liver microsomes: qHTS cell viability counter screen (AID 1963579); further: nearly all actives have a fitted effect of over 45% in size
Summary of the method: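 Metabolically activated exposure: compounds, human liver microsomes and NADPH (0.5 mg/mL final apiece) were added to p53RE-bla cells seeded 5 h earlier, left 16 h at 37 C, and then assessed for viability by CellTiter-Glo luminescence.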

[9] = p53 small molecule agonists, cell-based qHTS assay with rat liver microsomes: qHTS cell viability counter screen (AID 1963580); further: nearly all actives have a fitted effect of over 45% in size
Summary of the method: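 In HCT-116 cells carrying a p53 response element-bla reporter, compounds were metabolically activated in situ by rat liver microsomes with NADPH over 16 h. Cell ATP content then served as the cytotoxicity measure.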

[10] = p53 small molecule agonists, cell-based qHTS assay (AID 1963582; active means well fitted activation curve with a large enough effect in the signal ratio in the repeat runs, not every such curve was filed as active; the % refers to the signal ratio)
Summary of the method: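 Quantitative HTS in p53RE-bla cells: after a 5 h settling period, compounds delivered in DMSO were left on cells for 16 h at 37 C, and reporter induction was measured as fluorescence following 2 h substrate loading.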

[11] = molecular target: 5-hydroxytryptamine receptor 2A (Homo sapiens) (UniProt P28223); experiment: 5-hydroxytryptamine receptor 2A (HTR2A) small molecule agonists, cell-based qHTS assay (AID 1963587); further: nearly all actives have a fitted effect of over 30% in size
Summary of the method: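 HTR2A-CHO cells, plated 18 h at 37 C/5% CO2, dye-loaded 1 h at 37 C; compounds in DMSO added by pin tool (agonist mode). Intracellular calcium flux read as kinetic fluorescence on FDSS over 2 min at 1 s intervals.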

[12] = molecular target: Muscarinic acetylcholine receptor M1 (Homo sapiens) (UniProt P11229); experiment: Cholinergic receptor muscarinic 1 (CHRM1) small molecule antagonists, cell-based qHTS assay (AID 1963588); further: nearly all actives have a fitted effect of over 40% in size
Summary of the method: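 CHRM1-CHO calcium-flux assay, antagonist mode. Cells were seeded 18 h, dye-loaded 1 h at 37 C and given compound for 5 min at RT, then acetylcholine was added at 50nM. FDSS fluorescence was read 3 min; 15 concentrations, three runs.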

[13] = molecular target: Muscarinic acetylcholine receptor M1 (Homo sapiens) (UniProt P11229); experiment: Cholinergic receptor muscarinic 1 (CHRM1) small molecule agonists, cell-based qHTS assay (AID 1963589); further: nearly all actives have a fitted effect of over 35% in size
Summary of the method: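 Agonist-mode qHTS in CHO cells stably carrying human muscarinic M1. Intracellular calcium is tracked by fluorescence every second after compound transfer; each compound runs at 15 concentrations in three independent runs.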

[14] = cAMP Responsive Elements (CRE) small molecule agonists, cell-based qHTS assay (AID 1963590)
Summary of the method: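 Agonist mode qHTS in CRE-bla HEK 293T cells: compounds dosed from DMSO for 3 h at 37 C/5% CO2, followed by LiveBLAzer B/G FRET substrate for 2 h at room temperature.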

[15] = cAMP Responsive Elements (CRE) small molecule antagonists, cell-based qHTS assay (AID 1963591; active means well fitted inhibition curve with a large enough effect in the signal ratio in the repeat runs, not every such curve was filed as active; the % refers to the signal ratio)
Summary of the method: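 Antagonist mode: test compounds are co-incubated with the adenylyl cyclase activator NKH477 (0.25 uM final) on CRE-bla HEK293T cells for 3 h at 37 °C, followed by LiveBLAzer substrate loading.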

[16] = molecular target: Beta-2 adrenergic receptor (Homo sapiens) (UniProt P07550); experiment: Adrenergic beta2 receptor (ADRB2) small molecule antagonists, cell-based qHTS assay (AID 1963592); further: series mostly up to about 92 µM; nearly all actives have a fitted effect of over 50% in size
Summary of the method: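 Cells (CHO, stable ADRB2 overexpression) incubated 18-20hr at 37C; compounds added from DMSO; agonist mix (1nM isoproterenol, 100uM IBMX, 25uM Ro-20-1724) added; 0.5hr RT; d2-cAMP and anti-cAMP-cryptate added; 1hr RT; 665/615 nm read.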

[17] = molecular target: D(2) dopamine receptor (Homo sapiens) (UniProt P14416); experiment: Dopamine D2 receptor (DRD2) small molecule agonists, cell-based qHTS assay (AID 1963594); further: nearly all actives have a fitted effect of over 35% in size
Summary of the method: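 HEK293 cells stably expressing DRD2 were cultured 24 h at 37 C, then given Ro20-1724 (0.1 mM final) and compounds for 10 min at room temperature. NKH477 (200nM) was then added for 30 min. cAMP was read by HTRF.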

[18] = molecular target: D(2) dopamine receptor (Homo sapiens) (UniProt P14416); experiment: Dopamine D2 receptor (DRD2) small molecule antagonists, cell-based qHTS assay (AID 1963595; active means well fitted inhibition curve with a large enough effect in the signal ratio in the repeat runs, with a control signal flat; the % refers to the signal ratio)
Summary of the method: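 In this cell-based antagonist screen, compounds act for 10 min at room temperature before a 30 min challenge with 12 nM quinpirole and 200 nM NKH477. cAMP is quantified by HTRF competition in DRD2-HEK293 cells containing 0.1 mM Ro20-1724.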

[19] = molecular target: 5-hydroxytryptamine receptor 2A (Homo sapiens) (UniProt P28223); experiment: 5-hydroxytryptamine receptor 2A (HTR2A) small molecule antagonists, cell-based qHTS assay (AID 1963586); further: nearly all actives have a fitted effect of over 45% in size
Summary of the method: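 Antagonist-mode intracellular calcium assay: DOI (4 nM) added after 5 min compound pre-incubation at room temperature to dye-loaded HTR2A-CHO cells. Fluorescence followed for 3 min, sampled every second.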

Measured: Potency

Sequence of Beta-2 adrenergic receptor (Homo sapiens) (P07550 whole entry, looked up): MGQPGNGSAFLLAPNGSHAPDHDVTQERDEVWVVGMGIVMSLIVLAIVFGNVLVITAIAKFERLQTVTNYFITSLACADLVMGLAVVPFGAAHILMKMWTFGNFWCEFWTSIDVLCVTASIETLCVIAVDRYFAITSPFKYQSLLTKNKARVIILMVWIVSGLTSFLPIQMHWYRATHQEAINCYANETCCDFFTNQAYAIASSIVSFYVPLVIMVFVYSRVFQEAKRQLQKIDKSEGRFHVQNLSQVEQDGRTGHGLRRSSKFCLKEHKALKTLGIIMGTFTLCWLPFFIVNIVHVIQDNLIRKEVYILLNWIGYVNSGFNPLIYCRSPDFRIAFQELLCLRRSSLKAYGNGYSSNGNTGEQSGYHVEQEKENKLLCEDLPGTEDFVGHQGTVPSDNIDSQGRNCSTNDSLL
Sequence of Muscarinic acetylcholine receptor M1 (Homo sapiens) (P11229 whole entry, looked up): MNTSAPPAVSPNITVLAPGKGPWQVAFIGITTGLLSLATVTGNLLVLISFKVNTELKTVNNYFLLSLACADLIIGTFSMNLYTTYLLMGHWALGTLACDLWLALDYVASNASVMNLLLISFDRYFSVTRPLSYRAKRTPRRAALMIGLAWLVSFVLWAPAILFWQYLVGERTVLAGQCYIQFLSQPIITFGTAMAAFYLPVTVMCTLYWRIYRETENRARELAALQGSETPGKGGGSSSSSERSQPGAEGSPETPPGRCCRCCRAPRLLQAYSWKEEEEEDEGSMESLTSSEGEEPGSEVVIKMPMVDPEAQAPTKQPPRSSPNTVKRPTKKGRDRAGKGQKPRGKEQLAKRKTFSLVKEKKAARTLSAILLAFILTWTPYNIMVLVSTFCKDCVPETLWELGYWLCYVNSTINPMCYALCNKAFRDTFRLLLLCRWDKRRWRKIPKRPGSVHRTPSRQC
Sequence of KiSS-1 receptor (Homo sapiens) (Q969F8 whole entry, looked up): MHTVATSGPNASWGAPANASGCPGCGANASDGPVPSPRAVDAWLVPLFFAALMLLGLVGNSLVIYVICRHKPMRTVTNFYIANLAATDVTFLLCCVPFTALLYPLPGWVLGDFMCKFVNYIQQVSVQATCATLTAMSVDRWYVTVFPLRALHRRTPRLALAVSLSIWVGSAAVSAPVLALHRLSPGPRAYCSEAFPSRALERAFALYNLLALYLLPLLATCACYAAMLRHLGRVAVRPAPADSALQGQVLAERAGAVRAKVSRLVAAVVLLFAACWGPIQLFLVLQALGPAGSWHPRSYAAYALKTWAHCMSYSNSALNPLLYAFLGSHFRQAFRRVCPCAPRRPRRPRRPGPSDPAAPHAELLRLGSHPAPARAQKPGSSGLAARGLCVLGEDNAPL
Sequence of Gonadotropin-releasing hormone receptor (Homo sapiens) (P30968 whole entry, looked up): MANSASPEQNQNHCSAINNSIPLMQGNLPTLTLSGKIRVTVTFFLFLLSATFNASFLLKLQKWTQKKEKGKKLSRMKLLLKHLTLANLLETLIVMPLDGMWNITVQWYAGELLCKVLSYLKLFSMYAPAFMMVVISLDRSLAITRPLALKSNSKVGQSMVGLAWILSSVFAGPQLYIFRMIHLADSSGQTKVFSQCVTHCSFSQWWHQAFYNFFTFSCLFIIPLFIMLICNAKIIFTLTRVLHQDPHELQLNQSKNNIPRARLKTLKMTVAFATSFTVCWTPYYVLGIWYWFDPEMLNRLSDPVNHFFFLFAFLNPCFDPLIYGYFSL
Sequence of D(2) dopamine receptor (Homo sapiens) (P14416 whole entry, looked up): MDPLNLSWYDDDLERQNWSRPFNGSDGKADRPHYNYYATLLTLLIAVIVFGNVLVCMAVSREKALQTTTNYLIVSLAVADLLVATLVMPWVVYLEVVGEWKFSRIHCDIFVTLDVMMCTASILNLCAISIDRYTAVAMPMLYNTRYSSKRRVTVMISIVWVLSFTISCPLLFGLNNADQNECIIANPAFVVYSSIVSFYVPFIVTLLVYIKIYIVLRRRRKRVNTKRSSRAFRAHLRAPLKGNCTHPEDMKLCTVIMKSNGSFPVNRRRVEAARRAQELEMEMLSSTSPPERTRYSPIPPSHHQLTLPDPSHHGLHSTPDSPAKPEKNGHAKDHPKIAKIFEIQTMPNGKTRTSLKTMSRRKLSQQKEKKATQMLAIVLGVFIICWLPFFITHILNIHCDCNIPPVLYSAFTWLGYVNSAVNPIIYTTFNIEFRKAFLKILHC
Sequence of 5-hydroxytryptamine receptor 2A (Homo sapiens) (P28223 whole entry, looked up): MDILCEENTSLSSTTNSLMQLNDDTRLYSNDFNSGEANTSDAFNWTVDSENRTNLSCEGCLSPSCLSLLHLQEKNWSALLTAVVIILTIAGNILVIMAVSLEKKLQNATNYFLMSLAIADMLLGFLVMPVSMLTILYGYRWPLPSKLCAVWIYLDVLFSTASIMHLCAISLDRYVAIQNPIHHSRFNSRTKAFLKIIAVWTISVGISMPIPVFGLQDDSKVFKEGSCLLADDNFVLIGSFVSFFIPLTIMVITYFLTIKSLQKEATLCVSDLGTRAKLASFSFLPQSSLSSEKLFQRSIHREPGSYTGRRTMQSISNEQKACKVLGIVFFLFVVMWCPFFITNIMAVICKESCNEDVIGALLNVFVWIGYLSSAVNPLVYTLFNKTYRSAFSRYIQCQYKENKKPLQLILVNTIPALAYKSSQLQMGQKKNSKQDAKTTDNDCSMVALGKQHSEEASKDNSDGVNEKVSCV

CCOC(=O)c1ccc(I)cc1
not listed: [19]
inactive: all other assays above

CO[C@@H]1COCC[C@@H]1N[C@@H]1CC[C@@](C(=O)N2CCc3ncc(C(F)(F)F)cc3C2)(C(C)C)C1
not listed: [12] | [14] | [15]
inactive: all other assays above

C[C@@H]1C[C@H]2[C@@H]3CCC4=CC(=O)C=C[C@]4(C)[C@@]3(F)[C@@H](O)C[C@]2(C)[C@@]1(O)C(=O)CO
not listed: [11] | [12] | [13] | [19]
inactive: all other assays above

CC(C)[C@H](N)C(=O)OCCOCn1cnc2c(=O)[nH]c(N)nc21
not listed: [11] | [12] | [13] | [19]
inactive: all other assays above

Cn1c(=O)cc(Oc2ccc(F)cc2F)c2cnc(NCC(C)(C)O)nc21
not listed: [14] | [15] | [19]
inactive: all other assays above

CC(CCl)OC(C)CCl (stereo not drawn)
not listed: [15] | [16] | [19]
inactive: all other assays above

CC(C)NCCCC1(C(N)=O)c2ccccc2-c2ccccc21
not listed: [12] | [19]
inactive: all other assays above
